Assay results: PubChem BioAssay (NCATS)
Values joined by “and” are separate entries in the source; they are usually repeats but may differ in a detail not shown here. Equal values may be shown once. Results filed as inconclusive are left out. Active and inactive are the calls of the source. Calls come from the whole dose curve; as a rule, active = well fitted curve in the direction sought with a large enough effect; inconclusive = small, poorly fitted or top-dose-only effect, or another doubt; inactive = no such curve, though single readings can be large; an effect the other way counts as inactive or inconclusive.

Legend:
[1] = target: Cellular tumor antigen p53 (Homo sapiens) (UniProt P04637); experiment: Primary qHTS for small molecule compounds that upregulate eGFP-tagged delta133p53alpha (in N-terminal) cells. (AID 2060322); conditions: NCI-H358 eGFP-delta133p53alpha fluorescence, 24 h; activation: hits give high values;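 note: cells pre-induced with doxycycline then dosed without doxycycline; 0% = DMSO vehicle and 100% = reference activator; nearly all actives have a fitted effect of over 75% in size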
Cellular tumor antigen p53 (Homo sapiens), sequence (P04637 whole entry, looked up): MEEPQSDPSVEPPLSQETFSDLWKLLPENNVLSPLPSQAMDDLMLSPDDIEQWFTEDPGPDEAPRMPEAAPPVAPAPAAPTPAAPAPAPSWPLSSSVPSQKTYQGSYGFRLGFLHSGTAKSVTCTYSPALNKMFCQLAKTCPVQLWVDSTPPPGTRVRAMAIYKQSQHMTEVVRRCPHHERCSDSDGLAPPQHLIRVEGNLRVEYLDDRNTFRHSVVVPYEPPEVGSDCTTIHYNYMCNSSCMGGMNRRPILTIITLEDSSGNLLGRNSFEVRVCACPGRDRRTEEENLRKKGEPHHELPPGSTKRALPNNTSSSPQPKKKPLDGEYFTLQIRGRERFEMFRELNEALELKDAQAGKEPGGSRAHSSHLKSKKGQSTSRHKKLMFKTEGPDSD
In short: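 NCI-H358 cells pre-induced 24 h with 10 ng/ml doxycycline for eGFP-delta133p53alpha, plated dox-free and exposed 24 h at 37C to titrated compounds. Fixed, Hoechst-stained; gated GFP peak intensity by laser scanning cytometry, normalized to DMSO (0%) and 57.5 uM 5-azacytidine (100%).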

[2] = target: Aldehyde dehydrogenase, mitochondrial (Homo sapiens) (UniProt P05091); experiment: qHTS for Inhibitors of the Aldehyde Dehydrogenase Family (ALDH2) Primary screen (AID 2061308); conditions: ALDH2 enzyme inhibition qHTS, 1536-well; series mostly up to 56 µM;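 note: plate controls were vehicle for no effect and reference inhibitor for full effect; nearly all actives have a fitted effect of over 55% in size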
[3] = target: Retinaldehyde dehydrogenase 3 (Homo sapiens) (UniProt P47895); experiment: qHTS for Inhibitors of the Aldehyde Dehydrogenase Family (ALDH1A3) Primary screen (AID 2061315); conditions: ALDH inhibition qHTS; series mostly up to 56 µM;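 note: plate controls were DMSO vehicle for no effect and reference inhibitor for full effect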

CN(C)CC1CCOC1(c1ccccc1)c1ccccc1 (configuration not stated)
inactive: activation [1] -7% | Potency [2] | Potency [3]

C[C@@H]1CCC/C=C/[C@H]2CC(=O)C[C@@H]2[C@@H](O)/C=C/C(=O)O1
inactive: activation [1] 9.82% | Potency [2] | Potency [3]

CCc1ccc(Cc2ccc3c(c2)[C@]2(OC3)O[C@H](CO)[C@@H](O)[C@H](O)[C@H]2O)cc1
inactive: activation [1] 7% | Potency [2] | Potency [3]

CN1CCN(C(c2ccccc2)c2ccccc2)CC1
inactive: activation [1] 14.2% and -0.955% | Potency [2] | Potency [3]

CC1(C)CC[C@]2(C(=O)O[C@@H]3O[C@H](CO)[C@@H](O)[C@H](O)[C@H]3O)CC[C@]3(C)C(=CCC4[C@@]5(C)C[C@@H](O)[C@H](O)[C@@](C)(CO)C5[C@H](O)C[C@]43C)C2C1 (some centres not stated)
inactive: activation [1] 3.82% | Potency [2] | Potency [3]

CC1(C)CC2C(C1)C1(C)CCC13OC3(CO)C2O (configuration not stated)
inactive: activation [1] -14.3% | Potency [2] | Potency [3]

COc1cc2ncnc(Nc3ccc(F)c(Cl)c3)c2cc1OCCCN1CCOCC1
inactive: activation [1] -5.67% | Potency [2] | Potency [3]

COc1ccccc1-c1ccc(-c2cn(C(=O)N3CCCCC3Cc3ccccc3)nn2)cc1 (configuration not stated)
inactive: activation [1] -5% | Potency [2] | Potency [3]

CC(=O)O[C@@H]1[C@@H](O)[C@H](C)O[C@@H](O[C@H]2[C@@H]3C=CO[C@@H](O[C@@H]4O[C@H](CO)[C@@H](O)[C@H](O)[C@H]4O)[C@@H]3[C@@]3(CO)O[C@@H]23)[C@@H]1OC(=O)/C=C/c1ccccc1
inactive: activation [1] 4.58% | Potency [2] | Potency [3]
